Reference: PubChem BioAssay (NCI)
This is part of a sample that, as a whole, favours compounds with a hit. Of some 83,000 tested, about 20% had one in any assay.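 Cells were grown in 96-well plates and exposed to the test compound at a single concentration for 48 hours; results are reported as percent growth, with values below 10 considered active.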 The source made the active and inactive calls.

Test system: MDA-MB-468 breast
Assay: NCI-60 one-dose screen, 48 h (100 = growth as untreated, 0 = no growth, -100 = all killed)
Conditions: 10 µM unless noted

SMILES	growth
O=C(NCc1ccco1)Nc1cccc2c(NC(=O)NCc3ccco3)cccc12	85.7% [100 µM] (inactive)
CCc1nc2cc(/C=C/C(=O)NO)c(F)cc2c(=O)n1CCc1ccccc1	-32.9% (active)
C=C1C(=O)O[C@H]2[C@H]1CC/C(COC(=O)NCc1ccc(Cn3c(=O)sn(-c4ccc(Cl)cc4)c3=O)cc1)=C\CC[C@@]1(C)O[C@@H]21	22.6% (inactive)
CCOCCNc1ccc(S(=O)(=O)c2ccc(N)cc2)cc1N	95.9% (inactive)
NS(=O)(=O)c1ccc(N/C=C/C(=O)c2cc3ccccc3oc2=O)cc1	90.4% (inactive)
O=C(O)c1ccccc1Nc1cccc(S(F)(F)(F)(F)F)c1	111% (inactive)
O=C(CN1C(=O)/C(=C/c2ccccc2)SC1=S)N1CCOCC1	82.4% (inactive)
CC(=O)Nc1c(C(=O)Nc2ccccc2)sc2nc3c(cc12)C(OC(C)=O)CCC3 (stereo not given)	90.5% (inactive)
O=C1CC(c2ccccc2)Cc2nc3ccc(Cl)cc3cc21 (stereo not given)	10.2% (inactive)
COc1cccc(-c2nc(SCC(=O)Nc3ccc(C(=O)/C=C/c4ccc(OC)c(OC)c4)cc3)[nH]c(=O)c2C#N)c1	65.7% (inactive)
O=C(/C=C/C12c3ccccc3C(c3ccccc31)C1C(=O)NC(=O)C12)c1cccs1 (stereo not given)	45.8% (inactive)
CCCCn1cnc(-c2cc(-c3ccccc3)cc(C(F)(F)F)c2)n1	99% (inactive)
CCCCN1CCN(c2ccc3nc(-c4ccc5nc(-c6ccc(OCC)c(OCC)c6)[nH]c5c4)[nH]c3c2)CC1	-77.8% (active)
CCOC(=O)c1c(-c2ccc(C)cc2)c(C#N)c(=O)n(-c2cccc(C(F)(F)F)c2)c1N	99.9% (inactive)
O=C(CCc1nnc2sc(Cc3ccccc3Cl)nn12)c1nc2ccccc2[nH]1	84.5% (inactive)
Cn1c(/C(C#N)=C/c2ccc3ccccc3c2)cc2ccccc21	-3.16% (active)
CC(=O)Nc1ccc(S(=O)(=O)N/N=C\c2ccc(Cl)c(Cl)c2)cc1	100% (inactive)
COc1cccc(-c2nc3sccn3c2-c2ccnc(NCCN3CCCN(C)S3(=O)=O)n2)c1	75.6% (inactive)
Cn1cc(-c2csc(-c3cn(C)c4ccccc34)n2)c2cnccc21	-27.1% (active)
O=C(c1nc2ccccc2[nH]1)C1C(c2ccc(Cl)cc2)C2CC3CCCC[C@H]3N2[C@@]12C(=O)Nc1cc(Cl)ccc12 (stereo not given in full)	12.1% (inactive)

SMILES	growth
COc1cc(C2C=C(C)N=C3SC=C(C)N32)cc(OC)c1OC (stereo not given)	-74.2% (active)
CC(NC(=O)CCl)c1ccccc1 (stereo not given)	89% (inactive)
O=c1n(Cc2ccc3ccccc3c2)ccn1Cc1ccc2ccccc2c1	94.3% (inactive)
CCOC(=O)c1cc(C(=O)c2ccc(Br)cc2)n2cc(C)cc(C)c12	108% (inactive)
Nc1c(C(=O)Nc2ccccn2)sc2nc3c(cc12)C(=O)CCC3	7.45% (active)
O=C(N/N=C/c1ccc(Oc2ccccc2)cc1)c1cnn2c1NC(c1ccccc1)C2 (stereo not given)	30.2% (inactive)
O=C1c2cc(Br)ccc2Oc2cc([N+](=O)[O-])ccc2N1c1ccc(I)cc1F	105% (inactive)
N#CCCN1C(=O)CCC1C(=O)O (stereo not given)	103% (inactive)
CS(=O)c1nccc(-c2c(-c3ccc(F)c(OCc4ccccc4)c3)nc3sccn23)n1 (stereo not given)	-19.4% (active)
C=C(C(N)=O)C(N)C(=O)O (stereo not given)	121% (inactive)
OC(CCN1CCCC1)(c1ccccc1)C1CCCCC1 (stereo not given)	92% (inactive)
CN1CCN(Cc2ccc(NC(=O)c3cncc(C#Cc4c(N)ncc5cc(F)ccc45)c3)cc2C(F)(F)F)CC1	55.6% (inactive)
Cc1ccc2c(c1)C(=O)CCS2	111% (inactive)
COc1ccc(-c2nc3sc(-c4cc(OC)c(OC)c(OC)c4)nn3c2/C=C2/C(=O)Nc3ccc(F)cc32)cc1	-65.3% (active)
CN(C)CCCC(=O)Nc1ccc(Cn2nnc3c2C(=O)c2nnn(Cc4ccc(NC(=O)CCCN(C)C)cc4)c2C3=O)cc1	-62.7% (active)
C[C@@H]1CC[C@H]2[C@@H](C)C(O)O[C@@H]3O[C@]4(C)CC[C@@H]1[C@]32OO4 (stereo not given in full)	27.7% (inactive)
CCCOc1ccc(-c2nc(-c3ccc(N)cc3)cs2)cc1	110% (inactive)
O=c1oc2ccc(F)cc2c(=O)n1-c1ccc(I)cc1F	-1.22% (active)
OCCNCCNc1c2ccccc2nc2ccccc12	37.4% (inactive)
Cc1[nH]nc2ncc(C#Cc3cncc(C(=O)Nc4ccc(CN5CCN(C)CC5)c(C(F)(F)F)c4)c3)cc12	26.1% (inactive)
